Data taken from PubChem BioAssay (NCATS).
Records with an inconclusive call do not appear. Calls of active or inactive are those of the source. Calls follow the shape of the dose curve; as a rule, active = well fitted curve in the direction sought with a large enough effect; inconclusive = small, poorly fitted or top-dose-only effect, or another doubt; inactive = no such curve, though single readings can be large; an effect the other way counts as inactive or inconclusive.

Tested on: Zika virus NS2B-NS3 protease (unlinked)
Test: Optimization of GU AMC qHTS for Zika virus inhibitors: Unlinked NS2B-NS3 protease assay (AID 1347151); also: nearly all actives have a fitted effect of over 80% in size
Details: recombinant ZIKV NS2B-NS3 protease, fluorogenic AMC substrate; series mostly up to 52.5 µM; activity change, negative = inhibition: at the top concentration
How it was run: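 Noncovalent NS2B hydrophilic domain–NS3 protease complex (25 nM final) in 10 mM Tris-HCl pH 8.0, 0.01% Tween 20; AMC substrate, room temperature 15 min (~20% conversion); fluorescence change normalized, 4-parameter Hill fit.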
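Also: 0% = no-inhibitor control and -100% = no-enzyme control.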

SMILES	activity change, negative = inhibition
CN(C)C(=O)Oc1cccc([N+](C)(C)C)c1	0.363% (inactive)
COc1ccc2c(c1OC)C(=O)O[C@@H]2[C@H]1c2c(cc3c(c2OC)OCO3)CCN1C	7.47% (inactive)
CC(=O)[C@]1(O)Cc2c(O)c3c(c(O)c2[C@@H](O[C@H]2C[C@H](N)[C@H](O)[C@H](C)O2)C1)C(=O)c1ccccc1C3=O	23.9% (inactive)
C[C@]12CCC(=O)C=C1CC[C@@H]1[C@@H]2C(=O)C[C@@]2(C)[C@H]1CC[C@]2(O)C(=O)CO	1.65% (inactive)
c1cnc(N2CCN(Cc3ccc4c(c3)OCO4)CC2)nc1	0.281% (inactive)
CC(=O)OC(C)C[N+](C)(C)C (configuration not stated)	3.91% (inactive)
CNCCC(Oc1ccccc1OC)c1ccccc1 (configuration not stated)	2.3% (inactive)
CC(C)(C)c1ccc(C(=O)CCCN2CCC(OC(c3ccccc3)c3ccccc3)CC2)cc1	-25.2% (inactive)
CCNC(=O)N1CCN(CCCC(c2ccc(F)cc2)c2ccc(F)cc2)CC1	8.92% (inactive)
CNC1(C)C2CCC(C2)C1(C)C (configuration not stated)	-4.41% (inactive)
CN(C)CCN(Cc1cccs1)c1ccccn1	-2.18% (inactive)
CN1CCN(CC(=O)N2c3ccccc3C(=O)Nc3cccnc32)CC1	1.67% (inactive)
Cc1cccc(C)c1NC(=O)C(C)N (configuration not stated)	-0.607% (inactive)
OCCN1CCN(CCCN2c3ccccc3C=Cc3ccccc32)CC1	-0.827% (inactive)
CCN(CC)CCNC(=O)c1cc(S(C)(=O)=O)ccc1OC	0.272% (inactive)
O=c1[nH]c(=O)n([C@H]2C[C@H](O)[C@@H](CO)O2)cc1Br	5.32% (inactive)
COCC(=O)O[C@]1(CCN(C)CCCc2nc3ccccc3[nH]2)CCc2cc(F)ccc2[C@@H]1C(C)C	27.2% (inactive)
c1ccc2c(c1)CCCC2C1=NCCN1 (configuration not stated)	1.37% (inactive)
CC(C)[N+](C)(CCOC(=O)C1c2ccccc2Oc2ccccc21)C(C)C	3.34% (inactive)
O=C1CC2(CCCC2)CC(=O)N1CCCCN1CCN(c2ncccn2)CC1	-5.52% (inactive)
Cc1ccc(S(=O)(=O)NC(=O)NN2CCCCCC2)cc1	-1.91% (inactive)
CSc1ccc(C(=O)c2[nH]c(=O)[nH]c2C)cc1	-5.31% (inactive)
CN(C)CCCN1c2ccccc2Sc2ccc(C(F)(F)F)cc21	10.8% (inactive)
CC(C)NCC(O)c1cc(O)cc(O)c1 (configuration not stated)	-2.36% (inactive)
CN(C)C(=O)Oc1ccc[n+](C)c1	-5.15% (inactive)

Tested on: Zika virus NS2B-NS3 protease
Test: Primary screen GU AMC qHTS for Zika virus inhibitors (AID 1347154); also: nearly all actives have a fitted effect of over 70% in size
Details: Zika NS2B-NS3 unlinked protease, AMC fluorogenic substrate; series mostly up to 54.1 µM; activity change, negative = inhibition: at the top concentration
How it was run: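 Fluorogenic AMC-substrate cleavage by noncovalent NS2B-NS3 protease complex (25 nM, pH 8.0 Tris buffer with Tween 20) followed for 15 minutes at room temperature (~20% conversion). Percent inhibition from ex340/em450 signal change, fitted by 4-parameter Hill equation.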

SMILES	activity change, negative = inhibition	outcome
CN(C)C(=O)Oc1cccc([N+](C)(C)C)c1	5.11% (inactive)	–
COc1ccc2c(c1OC)C(=O)O[C@@H]2[C@H]1c2c(cc3c(c2OC)OCO3)CCN1C	–	inactive
CC(=O)[C@]1(O)Cc2c(O)c3c(c(O)c2[C@@H](O[C@H]2C[C@H](N)[C@H](O)[C@H](C)O2)C1)C(=O)c1ccccc1C3=O	-4.01% (inactive)	–
C[C@]12CCC(=O)C=C1CC[C@@H]1[C@@H]2C(=O)C[C@@]2(C)[C@H]1CC[C@]2(O)C(=O)CO	–	inactive
c1cnc(N2CCN(Cc3ccc4c(c3)OCO4)CC2)nc1	–	inactive
CC(=O)OC(C)C[N+](C)(C)C (configuration not stated)	-1.88% (inactive)	–
Cc1cc(C)c(/C=C2\C(=O)Nc3ccccc32)[nH]1	-5.98% (inactive)	–
CNCCC(Oc1ccccc1OC)c1ccccc1 (configuration not stated)	-4.3% (inactive)	–
COCCOC(=O)C1=C(C)NC(C)=C(C(=O)OC(C)C)C1c1cccc([N+](=O)[O-])c1 (configuration not stated)	–	inactive
CCCCCCCC/C=C\CCCCCCCC(=O)NCc1ccc(O)c(OC)c1	13.1% (inactive)	–
NC(=Nc1ccccc1)Nc1ccccc1	–	inactive
CCNC(=O)N1CCN(CCCC(c2ccc(F)cc2)c2ccc(F)cc2)CC1	-1.94% (inactive)	–
CNC1(C)C2CCC(C2)C1(C)C (configuration not stated)	-1.24% (inactive)	–
CN(C)CCN(Cc1cccs1)c1ccccn1	-5.28% (inactive)	–
CN1CCN(CC(=O)N2c3ccccc3C(=O)Nc3cccnc32)CC1	–	inactive
Cc1cccc(C)c1NC(=O)C(C)N (configuration not stated)	-8.81% (inactive)	–
OCCN1CCN(CCCN2c3ccccc3C=Cc3ccccc32)CC1	5.24% (inactive)	–
CCn1nc(C(=O)O)c(=O)c2cc3c(cc21)OCO3	-4.39% (inactive)	–
CCN1CCc2nc(N)oc2CC1	-7.05% (inactive)	–
CCN(CC)CCNC(=O)c1cc(S(C)(=O)=O)ccc1OC	-0.0966% (inactive)	–
O=c1[nH]c(=O)n([C@H]2C[C@H](O)[C@@H](CO)O2)cc1Br	2.19% (inactive)	–
COCC(=O)O[C@]1(CCN(C)CCCc2nc3ccccc3[nH]2)CCc2cc(F)ccc2[C@@H]1C(C)C	–	inactive
COc1cc2c(cc1OC)-c1cc(=Nc3c(C)cc(C)cc3C)n(C)c(=O)n1CC2	-8.95% (inactive)	–
c1ccc2c(c1)CCCC2C1=NCCN1 (configuration not stated)	-5.4% (inactive)	–
CC1=C(C)C(=O)C(CCCCC#CCCCC#CCO)=C(C)C1=O	-10.8% (inactive)	–
CC(C)[N+](C)(CCOC(=O)C1c2ccccc2Oc2ccccc21)C(C)C	-2.11% (inactive)	–
CN1C(=O)CC[C@H]1c1cccnc1	-0.444% (inactive)	–
